# Source: PubChem BioAssay (The Scripps Research Institute Molecular Screening Center)
# This is a sample that favours compounds with a hit; in the whole collection about 1.1% have one here.
# OPRM1-OPRD1 inv = inverse agonists of MOR-DOR heterodimerization, primary screen, cell-based, luminescence | AID 504357, 2011 | inhibition, % at 9.3 µM | hit rate 0.21% among 340,000 | Mu-type opioid receptor (Homo sapiens) + Delta-type opioid receptor (Homo sapiens), … | cell-based MOR-DOR heterodimer luminescence, inverse agonism; in the data active = inhibition above about 22%, passing the limit was not always enough;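 also: 0% = cells with DMSO and 100% = wells without cells with DMSO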
# Target sequence (P35372 whole entry, looked up): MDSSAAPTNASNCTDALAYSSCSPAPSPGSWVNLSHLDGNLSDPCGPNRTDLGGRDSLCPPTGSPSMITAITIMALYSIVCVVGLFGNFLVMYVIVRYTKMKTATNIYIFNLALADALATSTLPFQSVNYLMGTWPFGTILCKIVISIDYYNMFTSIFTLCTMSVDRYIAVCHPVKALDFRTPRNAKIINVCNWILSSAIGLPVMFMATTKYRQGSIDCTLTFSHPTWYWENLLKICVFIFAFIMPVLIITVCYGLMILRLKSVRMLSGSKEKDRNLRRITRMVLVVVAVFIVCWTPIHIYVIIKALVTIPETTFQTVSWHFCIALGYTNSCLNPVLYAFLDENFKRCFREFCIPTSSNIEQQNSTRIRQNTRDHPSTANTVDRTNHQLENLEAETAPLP
# Target sequence (P41143 whole entry, looked up): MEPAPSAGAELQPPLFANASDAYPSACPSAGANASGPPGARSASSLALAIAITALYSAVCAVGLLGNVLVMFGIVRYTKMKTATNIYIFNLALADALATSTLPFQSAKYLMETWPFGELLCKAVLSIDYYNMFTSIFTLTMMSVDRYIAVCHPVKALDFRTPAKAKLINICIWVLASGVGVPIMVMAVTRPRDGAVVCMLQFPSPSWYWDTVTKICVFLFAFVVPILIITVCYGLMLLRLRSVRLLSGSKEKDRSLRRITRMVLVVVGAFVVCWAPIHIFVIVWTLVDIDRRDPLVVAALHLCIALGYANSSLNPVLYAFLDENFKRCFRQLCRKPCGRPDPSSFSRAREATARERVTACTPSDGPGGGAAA
# HTR5A ag = HTR5A agonists in luminescence cell assay, primary screen, counter-screen for OPRM1-OPRD1 heterodimer agonist project, full-deck HTS. 5-hydroxytryptamine receptor 5A (Homo sapiens), P47898. cell-based. activation, % at 9.3 µM. hit rate 0.61% among 340,000; in the data active = activation mostly above about 9.5%, no sharp cut-off; inactive = mostly below about 7.6%;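 also: 0% = cells with vehicle only and 100% = reference agonist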
# HTR5A inv ag = HTR5A inverse agonists in luminescence cell assay, primary screen, counter-screen for OPRM1-OPRD1 heterodimer inverse agonist project, full-deck HTS; HTR5A cell line, inverse agonism; hit rate 0.083% among 340,000; inhibition, % at 9.3 µM; 5-hydroxytryptamine receptor 5A (Homo sapiens), P47898; in the data active = inhibition mostly above about 23%, no sharp cut-off; inactive = mostly below about 18%;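 also: 0% = cells with DMSO and 100% = no-cell wells with DMSO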
# MOR-DOR ag-1 = agonists of OPRM1-OPRD1 heterodimerization, primary screen, cell-based, luminescence. activation, % at 9.3 µM. hit rate 0.3% among 340,000. Mu-type opioid receptor (Homo sapiens) + Delta-type opioid receptor (Homo sapiens), …. cells;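 also: 0% = vehicle-treated cells and 100% = reference agonist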
# MOR-DOR ag-2 = OPRM1-OPRD1 heterodimerization promoters, counter-screen for HTR5A agonist project, cell-based, luminescence | shares compounds with HTR5A ag | U2OS counter-screen cells, complementation luminescence, 3 h | activation, % at 9.3 µM | hit rate 13% among 800 | AID 504913, 2011
# HTR5A ag confirm = HTR5A agonists, retest of hits, confirmation, cell-based, luminescence; shares compounds with HTR5A ag; HTR5A agonist cell assay; activation, % at 9.3 µM; hit rate 17% among 800; AID 504915, 2011; in the data active = activation above about 17%;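 also: 0% = cells with vehicle only and 100% = full reference agonist response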
# The depositor's hits bear a star; nt = no result shown. Rule as the data show it, unless noted: active = activation above about 18%; inactive = the rest.
SMILES,OPRM1-OPRD1 inv,HTR5A ag,HTR5A inv ag,MOR-DOR ag-1,MOR-DOR ag-2,HTR5A ag confirm
Cc1ccc(-c2nc3cccnc3s2)cc1NS(=O)(=O)c1ccc2c(c1)OCCO2,0,15,-46,0,nt,nt
O=C(CCCOc1ccc(Br)cc1)Nc1nnc(C2CC2)s1,-15,-1,1,4,nt,nt
CS(=O)(=O)c1ccc2nc(NC(=O)CCNC(=O)c3ccc([N+](=O)[O-])cc3)sc2c1,-17,20*,-59,3,1,4
CCOC(=O)C1=CN(Cc2ccco2)S(=O)(=O)NC1c1ccc(F)c(Cl)c1 (stereo not drawn),9,-2,8,-2,nt,nt
C=CCN1C(=O)C(CC(=O)Nc2ccc(OCCC)cc2)N(CCCN2CCN(Cc3ccccc3)CC2)C1=S (stereo not drawn),-76,17*,-73,16,39*,-2
O=[N+]([O-])c1ccc(/C=N/Nc2nc(NCc3ccccc3)nc(N3CCOCC3)n2)cc1,-14,-4,9,3,nt,nt
CCOc1ccc(CNC(=O)NS(=O)(=O)c2ccc(OC)cc2)cc1,-5,15*,-50,1,23*,4
Cc1ccc(/C=N/Nc2ccnc3cc(Cl)ccc23)c(C)c1,-129,-2,6,18,nt,nt
O=C(COC(=O)Cc1ccc(S(=O)(=O)N2CCOCC2)s1)Nc1ccccc1Cl,17,-2,6,-4,nt,nt
COc1cccc(NC(=O)COc2ccc(S(=O)(=O)NC(C)C)cc2)c1,2,15*,-37,-1,2,2
C=CCn1c(SCC(=O)Nc2sccc2C(N)=O)nc2sc(C)c(C)c2c1=O,6,18*,-46,-1,0,-3
N/C(=N\OC(=O)c1ccc2ccccc2c1)c1ccccn1,-22,16*,-42,4,-1,-1
COc1ccc(/C=N/NC(=O)c2ccn[nH]2)cc1COc1ccc(Cl)cc1Cl,-44,26*,-67,7,1,-1
COC/C=C/C1=CC2=CC(=O)C(C)(OC(=O)c3cnc4ccccc4n3)C(=O)C2=CN1CCCOC(C)C (stereo not drawn),-9,18*,-45,2,42*,0
CCOc1ccccc1N1CCN(Cc2cccc(OC)c2OC)CC1,4,1,-3,-1,nt,nt
CNC(=O)CCCCC(=O)N/N=C/c1ccc(Cl)cc1Cl,3,15*,-10,-1,31*,-2
COc1ccc2[nH]cc(CCNS(=O)(=O)Cc3ccccc3)c2c1,9,22*,-60,-2,1,5
CN(CCOc1ccccc1)C(=O)c1ccc(F)c(S(=O)(=O)N2CCOCC2)c1,7,-9,25,-1,nt,nt
Cc1cc(-c2ccccc2C(=O)NC2CCCCC2)on1,-14,15*,-8,3,6,2
O=C(O)CC(Cc1ccc(Br)cc1)C(=O)Nc1ccccc1 (stereo not drawn),4,0,1,-1,nt,nt
CCN(CC)C(=O)[C@H]1CC(CC(=O)NCC23CC4CC(CC(C4)C2)C3)C(=O)N2CCc3c([nH]c4ccccc34)[C@]12C (stereo partly drawn),13,1,-4,-3,nt,nt
COc1ccc(OC)c(NC(=O)c2cc(OC(C)=O)cc(C(=O)Nc3cc(OC)ccc3OC)c2)c1,-14,18*,-68,3,0,-4
CC1(C)CC(n2c(NCCO)nc3c(c2=O)C2(CCCC2)Cc2ccccc2-3)CCO1 (stereo not drawn),-26,23*,-60,4,1,0
CCOC(=O)c1cc(C(=O)c2cccs2)n2ccc(C(C)=O)cc12,14,20*,-55,-3,3,-2
O=C(/C=C/c1ccc2c(c1)OCO2)c1ccc(O)cc1O,-18,2,-7,3,nt,nt
SMILES,OPRM1-OPRD1 inv,HTR5A ag,HTR5A inv ag,MOR-DOR ag-1,MOR-DOR ag-2,HTR5A ag confirm
COc1ccc2[nH]cc(CCNC(=O)C3CC(=O)N(c4ccc(Cl)cc4)C3)c2c1 (stereo not drawn),-12,33*,-87,2,1,0
O=C(Cc1ccccc1)NCc1ccc2c(c1)OCO2,7,-2,13,-1,nt,nt
COC(=O)c1ccc(-c2cc(C(=O)O)c3cc4c(cc3n2)OCCO4)cc1,10,17*,-44,-2,1,2
CN(Cc1ccccc1)S(=O)(=O)c1ccc2c(c1)n(C)c(=O)n2C,-34,16*,-57,6,0,-1
Cc1ccccc1N1CCN(C2CCCN(C(=O)CCC(=O)N(C)C)C2)CC1 (stereo not drawn),5,1,-2,-1,nt,nt
COc1ccc(COc2ccc(C3C(S(=O)(=O)c4ccccc4)CON3C)cc2OC)cc1 (stereo not drawn),8,4,-11,-2,nt,nt
Cc1cc(Cl)cc2sc(=S)[nH]c12,2,3,-11,0,nt,nt
CCOC(=O)N1C(=O)NC(=O)C1c1ccc(Cl)cc1 (stereo not drawn),5,-1,2,-1,nt,nt
Cc1cc(N2CCN(C(=O)/C=C/C(=O)O)CC2)c2ccccc2n1,-5,15*,-56,1,1,0
COc1cccc(Nc2nc(N)nc(CCl)n2)c1,7,2,-1,-1,nt,nt
CN(CCOc1ccc(Cl)cc1)C(=O)c1cccc(S(=O)(=O)N2CCN(c3ccccc3)CC2)c1,-1,11,-13,0,nt,nt
COc1ccc(C(=O)N/C(=C\c2cccc3ccccc23)C(=O)NCCc2c[nH]c3ccccc23)cc1OC,10,19*,-47,-2,0,-1
O=C(Nc1ccc2c(c1)OCO2)c1cc(-c2ccccc2Cl)on1,-46,17*,-34,7,0,4
Cc1ccc(SCc2[nH]nc3c2C2(C(=O)Nc4ccc(F)cc42)C(C#N)=C(N)O3)cc1 (stereo not drawn),3,9,-24,-1,nt,nt
CCN(CC(=O)Nc1ccc(NC(C)=O)cc1)C(=O)c1ccc(C(=O)c2ccccc2)cc1,13,22*,-66,-4,0,30*
CCN(CC(=O)Nc1ccc(OC)cc1)C(=O)CSCc1c(C)noc1C,2,0,1,0,nt,nt
Cc1cc(C)c(C#N)c(SCC(=O)N(CCC#N)c2ccc3c(c2)OCCO3)n1,16,-1,-7,-3,nt,nt
O=C(c1ccc(Cl)c(S(=O)(=O)N2CCCC2)c1)N1CCN(c2ncccn2)CC1,17,20*,-55,-3,2,0
COc1ccc(CN(C(=O)c2ccco2)C2CCS(=O)(=O)C2)cc1 (stereo not drawn),12,-7,17,-2,nt,nt
